In PubChem BioAssay one finds composite z-score and z-score data, which are given here for 18 compounds.

For assay [1], the system named is XIP peptide (Xip251-270) binding. The assay is described as follows: small-molecule binders of XIP peptide, primary screen, biochemical, small-molecule microarray, fluorescence 635/667 nm, 0.1 µg/mL protein (AID 1182). Conditions: fluorescent protein binding, 635 nm, higher = more signal, called active from +8 up or from −8 down.
For assay [2], the system named is XIP peptide (Xip251-270). Put plainly: small-molecule binders of XIP peptide, primary screen, biochemical, small-molecule microarray, fluorescence 635/667 nm, 0.5 µg/mL protein (AID 1183). Conditions: small-molecule microarray binding, fluorescence 635 nm; higher = more signal.
Assay [3] is described as follows: Plasmodium falciparum growth inhibition, primary screen, strain 3D7, DAPI fluorescence, 100 nL (AID 1184).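 Also: parasites grown inside human red blood cells in medium with human serum.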 Conditions: P. falciparum 3D7 growth, 3 d, higher = more signal.
The target in assay [4] is Homeobox protein Hox-A13 (Mus musculus) (UniProt Q62424). The assay is described as follows: inhibitors of HoxA13-DNA binding, primary screen, biochemical, fluorescence polarization, labeled oligonucleotide (AID 1185). To be noted: 15 min, higher = more signal, called active from +8 up or from −8 down. A general note: In fluorescence polarisation assays a small probe gives low polarisation when free and higher when bound to something large.
Sequence of Homeobox protein Hox-A13 (Mus musculus) (Q62424 whole entry, looked up): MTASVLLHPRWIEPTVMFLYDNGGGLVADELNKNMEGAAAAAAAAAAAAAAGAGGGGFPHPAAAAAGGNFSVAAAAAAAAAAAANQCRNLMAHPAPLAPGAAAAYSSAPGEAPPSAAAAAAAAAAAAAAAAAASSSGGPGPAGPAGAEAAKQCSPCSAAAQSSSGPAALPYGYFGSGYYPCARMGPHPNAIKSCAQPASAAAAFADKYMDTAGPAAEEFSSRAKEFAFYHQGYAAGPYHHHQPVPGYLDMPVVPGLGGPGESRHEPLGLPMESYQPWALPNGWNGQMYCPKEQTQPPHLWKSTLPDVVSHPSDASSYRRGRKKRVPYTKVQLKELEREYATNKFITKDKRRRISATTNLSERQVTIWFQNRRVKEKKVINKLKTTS

Values joined by “and” are separate entries in the source; they are usually repeats but may differ in a detail not shown here. Identical values can stand only once. Active and inactive are the calls of the source.

`COC(=O)C1=C(C)N(Cc2ccccc2)[C@]23O[C@](C(=O)OC)(C(=O)N2[C@@H]1c1ccccc1)[C@@H](c1ccccc1)[C@@H]3C(=O)c1ccccc1`: the composite z-score in assay [1] was 0.114 (inactive) and 0.416 (inactive); in assay [2], -0.0935 and 0.0333. Further, the z-score is -0.362 and 0.318 in assay [3]; -0.11 (inactive) and -0.0833 (inactive) in assay [4].
Take `O=C(NN=C1C[C@@H](O)[C@@H](O)[C@@H]2[C@@H]3C(=O)N(Cc4ccc5c(c4)OCO5)C(=O)[C@@H]3CC[C@H]12)OCc1ccccc1`: the composite z-score in assay [1] was 0.974 (inactive); in assay [2], 0.222. The results for the z-score in assay [3] and in assay [4] were 0.228 and 0.0311 (inactive), respectively.
As to `CCCC[C@@H]1CN2[C@@H](CC[C@@H](C)[C@@H]2c2ccc(Br)cc2)C(=O)O1`, the composite z-score in assay [1] is 0.177 (inactive) and 0.122 (inactive); in assay [2] it was 0.712 and 0.647. For the same compound, the z-score was 0.524 and 0.888 in assay [3]; -3.5 (inactive) and -2.53 (inactive) in assay [4].
For the compound `CON(C)C(=O)c1nnc2c3ccccc3n(S(=O)(=O)c3ccc(C)cc3)c2n1`, the composite z-score in assay [1] was 0.41 (inactive) and 0.536 (inactive); in assay [2] it was 0.632 and 0.305. Besides, the z-score is -0.248 and -0.675 in assay [3]; -5.36 (inactive) and -5.11 (inactive) in assay [4].
Take `CO[C@H]1COC(=O)[C@H](C)NC(=O)CC=C[C@@H](C)[C@H](OC)COC(=O)CC=C[C@@H]1C`: the composite z-score is 0.195 (inactive) in assay [1] and 0.394 in assay [2]. Also, the z-score was 0.459 in assay [3] and -0.298 (inactive) in assay [4].
In the case of `COC(=O)C1=C(C)N(Cc2ccccc2)C2=C3C(=O)CCC[C@@H]3[C@@](O)(C(=O)OC)C(=O)N2[C@@H]1c1ccccc1`, the composite z-score in assay [1] was 0.995 (inactive) and 0.0397 (inactive); in assay [2], 0.135 and -0.554. The z-score was 0.0894 and 0.169 in assay [3]; -0.77 (inactive) and -1.47 (inactive) in assay [4].
With `COC(=O)C1=C(C)N(Cc2ccccc2)[C@]23O[C@](C(=O)OC)(C(=O)N2[C@@H]1c1ccccc1)[C@H]1CCCC(=O)[C@H]13`, the composite z-score in assay [1] was 0.472 (inactive) and 0.134 (inactive); in assay [2], -0.0169 and 0.279. Further, the z-score in assay [3] is 0.0733 and -0.727; in assay [4], -4.3 (inactive) and 0.514 (inactive).
For `Cc1ccc(S(=O)(=O)N[C@H]2COC(=O)[C@@H](Cc3ccccc3)NC(=O)[C@@H](C)COC(=O)CC=C[C@@H]2C)cc1`, the composite z-score is 0.124 (inactive) and 0.125 (inactive) in assay [1]; 0.174 and -0.0928 in assay [2]. In addition, the z-score was -0.446 and -1.34 in assay [3]; 0.469 (inactive) and -3.02 (inactive) in assay [4].
As to `C[C@@H](ON=C1[C@H]2CCn3c(=O)n(-c4ccccc4)c(=O)n3[C@H]2[C@H](O)[C@@H]2O[C@H]12)c1cn([C@H](CO)Cc2ccccc2)nn1`, the composite z-score in assay [1] was 0.764 (inactive); in assay [2] it was 0.297. Also, the z-score was -0.516 in assay [3] and -2.41 (inactive) in assay [4].
Consider `COC(=O)CC=C[C@@H](C)[C@@H](CO)NS(=O)(=O)c1ccc(C)cc1`, for which the composite z-score is -0.468 (inactive) and 0.212 (inactive) in assay [1]; 0.169 and 0.315 in assay [2]. In addition, the z-score was -0.106 and 0.0276 in assay [3]; 0.0308 (inactive) and -1.12 (inactive) in assay [4].
On to `Cc1cc2c(nc1C)CCCN2CC(C)ON=C[C@@H](C)[C@H](OCc1ccccc1)C(C)C` (some centres not stated), for which the values for the composite z-score in assay [1] and in assay [2] were -0.144 (inactive) and -0.0166, respectively. For the same compound, the z-score in assay [3] is 0.5; in assay [4], -0.838 (inactive).
In the same order, the values of `CCCNC(=O)OC[C@H]1O[C@H](CCON=C(C)CCN2CCc3nc(-c4ccccc4)c(-c4ccccc4)cc3C2)C=C[C@@H]1Oc1ccc(OC)cc1` are -0.377 (inactive), 0.201, -0.821 and -2.84 (inactive).
In the same order, the values of `C[C@@H]1CC[C@@H](C(=O)O)N[C@H]1c1ccc(-c2ccco2)cc1` are 1.06 (inactive), 0.827, -0.25 and -1.59 (inactive).
On the same counts, the results for `CCCNC(=O)OC[C@H]1O[C@H](CCON=C(C)CCC(=O)OC[C@H]2O[C@H](C#Cc3ccccc3)C=C[C@@H]2Oc2ccc(C)cc2)C=C[C@@H]1Oc1ccc(OC)cc1` are -0.238 (inactive), -0.439, -2.1 and -0.983 (inactive).
Consider `CCOC(=O)NN=C1C[C@@H](O)[C@@H](O)[C@@H]2[C@@H]3C(=O)N(Cc4ccc5c(c4)OCO5)C(=O)[C@@H]3CC[C@@H]12`, for which the composite z-score is 0.483 (inactive) in assay [1] and 0.586 in assay [2]. In addition, the z-score was 0.132 in assay [3] and -0.24 (inactive) in assay [4].
As for `COc1ccc(O[C@H]2C=C[C@@H](c3ccccc3)O[C@@H]2COC(=O)CCC(C)=NO[C@H](C)c2cn([C@H](CO)Cc3ccccc3)nn2)cc1`, the composite z-score in assay [1] is 0.31 (inactive) and 0.164 (inactive); in assay [2], 0.238 and 0.548. Besides, the z-score in assay [3] is -1.46 and -1.1; in assay [4], -5.26 (inactive) and -4.59 (inactive).
In the case of `C[C@@H](c1ccccc1)N1C(=O)[C@H]2[C@H]3[C@H](O)[C@H](O)CC(=O)[C@@H]3CC[C@H]2C1=O`, the composite z-score in assay [1] was -0.415 (inactive); in assay [2], 0.403. Also, the figures for the z-score in assay [3] and in assay [4] were 0.241 and 0.063 (inactive), respectively.
In the case of `CCOC(=O)[C@H](Cc1ccccc1)NC(=O)CCC1CC(OC(=O)NCc2cccc3ccccc23)CC2(CCCC(COC(=O)NCCCN3CCCC3=O)O2)O1` (some centres not stated), the composite z-score in assay [1] was 0.684 (inactive); in assay [2] it was 0.351. Also, the z-score was -1.63 in assay [3] and -4.68 (inactive) in assay [4].
